Common to all, as to details: mRNA level, 48 h; actives raise or lower the signal
Read-out in experiment [1]: Tumor necrosis factor receptor superfamily member 6 (Homo sapiens) (UniProt P25445)
As to the kind of experiment: LTEA_HepaRG_FAS: Life Technologies and Expression Analysis (LTEA) Assay for Fas cell surface death receptor (FAS) using HepaRG (AID 2283447). In short, it runs like this:
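Differentiated HepaRG cells in serum-free induction medium were exposed 48 h to 8 half-log concentrations up to 100 uM in 0.5% DMSO, in duplicate. FAS mRNA was measured by qRT-PCR normalised to ACTB, GAPDH and POLR2A; bidirectional fit versus DMSO.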

Read-out in experiment [2]: Fatty acid synthase (Homo sapiens) (UniProt P49327)
As to the kind of experiment: LTEA_HepaRG_FASN: Life Technologies and Expression Analysis (LTEA) Assay for Fatty Acid Synthase (FASN) using HepaRG (AID 2283448). In short, it runs like this:
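Cells were plated, cultured 48 h, switched to serum-free induction medium, then dosed in duplicate (max 100 uM, half-log dilutions, 0.5% DMSO) for 48 h. RNA was then isolated and FASN quantified by qRT-PCR.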

Read-out in experiment [3]: Cyclin Dependent Kinase Inhibitor 1A (CDKN1A), CDKN1A (gene 1026)
Briefly: LTEA_HepaRG_CDKN1A: Life Technologies and Expression Analysis (LTEA) Assay for Cyclin Dependent Kinase Inhibitor 1A (CDKN1A) using HepaRG (AID 2283450). In short, it runs like this: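 Differentiated human HepaRG cells, pre-cultured 48 h, were exposed in duplicate for 48 h in serum-free induction medium to eight half-log concentrations up to 100 uM (0.5% DMSO). CDKN1A mRNA was measured by qRT-PCR, normalized to ACTB/GAPDH/POLR2A, bidirectionally fitted versus DMSO.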

Read-out in experiment [4]: Cyclin D1 (CCND1), CCND1 (gene 595)
Briefly: LTEA_HepaRG_CCND1: Life Technologies and Expression Analysis (LTEA) Assay for Cyclin D1 (CCND1) using HepaRG (AID 2283451).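 On AC50: TaqMan qRT-PCR transcript level normalised to ACTB GAPDH and POLR2A housekeeping genes.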 Put shortly:
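Differentiated human HepaRG cells in serum-free induction medium were exposed 48 h to eight half-log concentrations up to 100 uM in 0.5% DMSO; mRNA quantified by TaqMan qRT-PCR, normalized to ACTB, GAPDH, POLR2A, fitted bidirectionally versus DMSO.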

Read-out in experiment [5]: catalase (CAT), CAT (gene 847)
As to the kind of experiment: LTEA_HepaRG_CAT: Life Technologies and Expression Analysis (LTEA) Assay for catalase (CAT) using HepaRG (AID 2283452). In short, it runs like this:
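HepaRG cells in serum-free induction medium, 0.5% DMSO vehicle, exposed 48 h in duplicate over 8 half-log concentrations from 100 uM. CAT mRNA measured by qRT-PCR, normalized to ACTB, GAPDH, POLR2A; bidirectional fit versus DMSO.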

Read-out in experiment [6]: flavin-containing dimethylaniline monooxygenases 3 (FMO3), FMO3 (gene 2328)
Briefly: LTEA_HepaRG_FMO3: Life Technologies and Expression Analysis (LTEA) Assay for flavin-containing dimethylaniline monooxygenases 3 (FMO3) using HepaRG (AID 2283453). In short, it runs like this: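 FMO3 transcript quantified by TaqMan qRT-PCR against three housekeeping genes after 48 h chemical exposure of HepaRG cells. Eight-point half-log series, top 100 uM, 0.5% DMSO vehicle; phenobarbital 1mM induction control; up- or down-regulation fitted.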

Read-out in experiment [7]: Cytochrome P450 (CYP1A1), CYP1A1 (gene 1543)
As to the kind of experiment: LTEA_HepaRG_CYP1A1: Life Technologies and Expression Analysis (LTEA) Assay for Cytochrome P450 (CYP1A1) using HepaRG (AID 2283454). In short, it runs like this:
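Differentiated HepaRG cells in serum-free induction medium were exposed in duplicate for 48 h to eight half-log concentrations up to 100 uM in 0.5% DMSO. CYP1A1 mRNA was quantified by TaqMan qRT-PCR, normalized to ACTB, GAPDH and POLR2A.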

Read-out in experiment [8]: CFLAR gene, CFLAR (gene 8837)
As to the kind of experiment: LTEA_HepaRG_CFLAR: Life Technologies and Expression Analysis (LTEA) Assay for CFLAR gene using HepaRG (AID 2283455). Put shortly: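 qRT-PCR read-out (Fluidigm/TaqMan) of CFLAR mRNA, normalized to three housekeeping genes, in differentiated human HepaRG cells after 48 h chemical exposure; 8-point half-log series from 100 uM in 0.5% DMSO; bidirectional curve fitting versus DMSO.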

Read-out in experiment [9]: Forkhead box O1 (FOXO1), FOXO1 (gene 2308)
Briefly: LTEA_HepaRG_FOXO1: Life Technologies and Expression Analysis (LTEA) Assay for Forkhead box O1 (FOXO1) using HepaRG (AID 2283456). Put shortly: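 HepaRG, 48 h exposure, 8-pt half-log series from 100 uM in 0.5% DMSO, duplicates; Fluidigm qRT-PCR mRNA, housekeeping-normalised; bidirectional fit vs DMSO baseline.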

Read-out in experiment [10]: growth arrest and DNA damage 45 (GADD45A), GADD45A (gene 1647)
As to the kind of experiment: LTEA_HepaRG_GADD45A: Life Technologies and Expression Analysis (LTEA) Assay for growth arrest and DNA damage 45 (GADD45A) using HepaRG (AID 2283458). In short, it runs like this:
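Transcript induction or loss, quantified by TaqMan qRT-PCR against three housekeeping genes, is the read-out. HepaRG cells received chemicals for 48 h across eight half-log concentrations from 100 uM in 0.5% DMSO; gain and loss fitted relative to DMSO.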

Read-out in experiment [11]: Forkhead box O3 (FOXO3), FOXO3 (gene 2309)
As to the kind of experiment: LTEA_HepaRG_FOXO3: Life Technologies and Expression Analysis (LTEA) Assay for Forkhead box O3 (FOXO3) using HepaRG (AID 2283459). In short, it runs like this:
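qRT-PCR readout of FOXO3 transcript, normalized to three housekeeping genes (ACTB, GAPDH, POLR2A); gain or loss fitted against 0.5% DMSO vehicle. HepaRG cells, 48 h chemical exposure, 8-point half-log series, top 100 uM.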

Read-out in experiment [12]: ABC Transporter (ABCB1), ABCB1 (gene 5243)
As to the kind of experiment: LTEA_HepaRG_ABCB1: Life Technologies and Expression Analysis (LTEA) Assay for ABC Transporter (ABCB1) using HepaRG (AID 2283460). In short, it runs like this: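 HepaRG, 48 h exposure, 8-pt half-log series from 100 uM, 0.5% DMSO vehicle, duplicates. Readout: ABCB1 transcript by Fluidigm TaqMan qRT-PCR, housekeeping-normalized; bidirectional curve fit vs DMSO baseline.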

Read-out in experiment [13]: growth arrest and DNA damage 45 (GADD45B), GADD45B (gene 4616)
As to the kind of experiment: LTEA_HepaRG_GADD45B: Life Technologies and Expression Analysis (LTEA) Assay for growth arrest and DNA damage 45 (GADD45B) using HepaRG (AID 2283461). In short, it runs like this:
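Differentiated HepaRG cells, plated 48 h then switched to serum-free induction medium, were exposed 48 h in duplicate to eight half-log concentrations from 100 uM in 0.5% DMSO; mRNA quantified by qRT-PCR, normalized to ACTB/GAPDH/POLR2A, bidirectional fit versus DMSO.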

Read-out in experiment [14]: ABC Transporter (ABCC3), ABCC3 (gene 8714)
As to the kind of experiment: LTEA_HepaRG_ABCC3: Life Technologies and Expression Analysis (LTEA) Assay for ABC Transporter (ABCC3) using HepaRG (AID 2283462). Put shortly: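 HepaRG cells in serum-free induction medium were exposed for 48 h in duplicate to 8-point half-log concentrations topping at 100 uM in 0.5% DMSO. ABCC3 mRNA was measured by qRT-PCR normalized to ACTB, GAPDH and POLR2A, with bidirectional fitting versus DMSO.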

Read-out in experiment [15]: Cyclin D2 (CCND2), CCND2 (gene 894)
As to the kind of experiment: LTEA_HepaRG_CCND2: Life Technologies and Expression Analysis (LTEA) Assay for Cyclin D2 (CCND2) using HepaRG (AID 2283449).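 Further: CCND2 transcript measured by TaqMan qRT-PCR and normalised to three housekeeping genes.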 Put shortly: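 HepaRG, 48 h dosing, 8-pt half-log curve from 100 uM, 0.5% DMSO; duplicate wells. Readout: CCND2 transcript by microfluidic qRT-PCR, housekeeping-normalised; bidirectional fit vs DMSO baseline.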

The source made the active and inactive calls. How the source made its calls: active means hit-call score of the fitted dose curve at least 0.9, where 1 is the maximum; inactive means score below 0.9.

Sequence of Fatty acid synthase (Homo sapiens) (P49327 whole entry, looked up): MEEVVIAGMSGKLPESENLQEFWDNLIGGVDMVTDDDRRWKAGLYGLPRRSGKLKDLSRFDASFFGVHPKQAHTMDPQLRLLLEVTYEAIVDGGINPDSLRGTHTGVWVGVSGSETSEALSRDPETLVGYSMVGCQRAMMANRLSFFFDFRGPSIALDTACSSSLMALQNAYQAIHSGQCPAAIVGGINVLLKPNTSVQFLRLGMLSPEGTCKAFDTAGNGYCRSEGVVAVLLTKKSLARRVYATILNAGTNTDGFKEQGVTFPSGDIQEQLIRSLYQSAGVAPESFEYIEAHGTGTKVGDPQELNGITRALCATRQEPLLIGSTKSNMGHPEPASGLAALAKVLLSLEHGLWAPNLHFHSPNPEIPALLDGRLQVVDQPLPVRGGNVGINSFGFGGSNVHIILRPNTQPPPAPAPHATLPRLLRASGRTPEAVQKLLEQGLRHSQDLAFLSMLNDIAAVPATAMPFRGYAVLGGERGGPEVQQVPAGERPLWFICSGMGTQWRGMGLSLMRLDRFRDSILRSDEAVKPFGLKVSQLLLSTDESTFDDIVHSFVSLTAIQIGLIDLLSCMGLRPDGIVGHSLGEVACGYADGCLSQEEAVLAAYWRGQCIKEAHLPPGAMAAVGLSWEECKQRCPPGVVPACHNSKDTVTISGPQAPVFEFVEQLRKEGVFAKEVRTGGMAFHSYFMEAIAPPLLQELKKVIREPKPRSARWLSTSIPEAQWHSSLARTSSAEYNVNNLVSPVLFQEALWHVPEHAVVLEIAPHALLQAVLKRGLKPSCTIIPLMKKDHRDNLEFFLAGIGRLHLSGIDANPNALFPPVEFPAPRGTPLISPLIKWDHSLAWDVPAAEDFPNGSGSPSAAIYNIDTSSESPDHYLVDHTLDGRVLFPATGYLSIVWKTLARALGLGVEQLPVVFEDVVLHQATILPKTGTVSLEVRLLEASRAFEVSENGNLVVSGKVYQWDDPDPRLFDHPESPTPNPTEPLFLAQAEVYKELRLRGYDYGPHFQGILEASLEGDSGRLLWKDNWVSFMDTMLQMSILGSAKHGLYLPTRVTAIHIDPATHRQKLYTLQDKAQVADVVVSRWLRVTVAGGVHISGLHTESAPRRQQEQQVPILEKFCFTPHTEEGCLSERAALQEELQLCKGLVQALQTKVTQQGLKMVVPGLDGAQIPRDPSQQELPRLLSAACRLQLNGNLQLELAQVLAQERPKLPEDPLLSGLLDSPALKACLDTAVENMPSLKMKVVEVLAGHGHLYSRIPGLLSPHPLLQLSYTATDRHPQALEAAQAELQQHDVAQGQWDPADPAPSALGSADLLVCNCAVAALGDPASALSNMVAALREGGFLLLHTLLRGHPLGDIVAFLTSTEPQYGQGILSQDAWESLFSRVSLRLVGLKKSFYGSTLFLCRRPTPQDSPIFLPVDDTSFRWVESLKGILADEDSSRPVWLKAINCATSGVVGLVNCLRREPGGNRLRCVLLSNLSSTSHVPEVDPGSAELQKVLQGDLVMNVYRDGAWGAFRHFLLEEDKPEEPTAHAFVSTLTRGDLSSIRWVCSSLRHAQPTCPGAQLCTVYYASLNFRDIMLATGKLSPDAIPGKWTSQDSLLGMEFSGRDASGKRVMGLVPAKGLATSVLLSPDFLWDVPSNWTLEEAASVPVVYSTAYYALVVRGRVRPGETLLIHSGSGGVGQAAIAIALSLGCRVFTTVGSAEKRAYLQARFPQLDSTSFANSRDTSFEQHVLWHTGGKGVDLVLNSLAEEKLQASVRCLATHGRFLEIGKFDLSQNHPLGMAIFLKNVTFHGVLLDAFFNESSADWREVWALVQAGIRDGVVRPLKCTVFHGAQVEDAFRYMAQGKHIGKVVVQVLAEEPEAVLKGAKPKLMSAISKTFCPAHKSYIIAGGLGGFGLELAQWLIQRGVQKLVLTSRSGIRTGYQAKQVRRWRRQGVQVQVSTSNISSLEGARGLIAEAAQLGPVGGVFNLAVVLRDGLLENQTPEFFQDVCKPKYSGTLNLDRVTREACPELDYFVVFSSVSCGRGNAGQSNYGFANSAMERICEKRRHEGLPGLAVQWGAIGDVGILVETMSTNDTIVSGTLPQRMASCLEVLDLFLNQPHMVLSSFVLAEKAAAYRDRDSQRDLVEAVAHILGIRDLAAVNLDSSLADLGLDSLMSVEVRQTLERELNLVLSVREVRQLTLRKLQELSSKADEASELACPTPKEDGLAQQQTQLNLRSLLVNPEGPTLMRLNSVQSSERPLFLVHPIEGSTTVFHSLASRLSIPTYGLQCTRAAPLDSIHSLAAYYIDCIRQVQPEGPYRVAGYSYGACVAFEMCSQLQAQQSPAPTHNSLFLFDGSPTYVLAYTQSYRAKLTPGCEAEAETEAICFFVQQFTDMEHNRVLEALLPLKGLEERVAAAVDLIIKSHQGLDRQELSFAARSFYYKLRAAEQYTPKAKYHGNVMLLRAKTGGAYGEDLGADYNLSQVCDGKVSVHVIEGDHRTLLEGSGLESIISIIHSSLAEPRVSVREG

Regarding `CCCCCCCCCCCCc1ccccc1`, the compound was called inactive in experiment [1], in [2], in [3], in experiment [4], in experiment [5] and in experiment [6]. In addition, the call in [8], in experiment [9], in [10], in [11], in experiment [12] and in experiment [13] was inactive. Besides, the result in experiment [14] was inactive. Besides, the concentration at half-maximal activity (AC50) (commonly the concentration giving half of the maximal activity seen) in experiment [7] is 73.7 µM (active).

`O=C(CCCCCCCCc1cccnc1)N1CCC(C=C(c2ccccc2)c2ccccc2)CC1`: the AC50 in experiment [1] was 50 µM (active); in [2], 50 µM (active); in experiment [3], 27 µM (active); in [5], 22.5 µM (active); in [6], 29.6 µM (active); in [9], 12.4 µM (active). Also, the concentration at half-maximal activity (AC50) in experiment [10] is 26.9 µM (active); in experiment [13] it was 84.6 µM (active). For the same compound, the outcome in [15], in experiment [4], in experiment [8], in [11] and in [14] was inactive.

`Cc1[nH]cnc1C[C@H]1CCc2c(C)c3ccccc3n2C1=O`: the AC50 was 69.3 µM (active) in [1]; 29.9 µM (active) in [2]; 79.7 µM (active) in experiment [4]; 24.3 µM (active) in experiment [5]; 32 µM (active) in experiment [6]; 10.7 µM (active) in [7]. The AC50 in [8] was 79.9 µM (active); in experiment [9] it was 75.4 µM (active); in [10] it was 62 µM (active); in experiment [13], 25.2 µM (active); in experiment [14], 10.6 µM (active). In addition, the result in experiment [3] and in experiment [11] was inactive.

For the compound `O=C(O)CC(O)C(=O)O` (centres undefined), the outcome in experiment [1], in experiment [2], in [3], in experiment [4], in experiment [5] and in [6] was inactive. The call in experiment [8], in experiment [9], in [10], in experiment [11], in experiment [13] and in [14] was inactive.

`O=c1n(CC2CO2)c(=O)n(CC2CO2)c(=O)n1CC1CO1` (centres undefined): the figures for the concentration at half-maximal activity (AC50) in experiment [1], in experiment [3] and in [13] were 89.1 µM (active), 58.7 µM (active) and 79.1 µM (active), respectively. Besides, the outcome in experiment [2], in experiment [15], in experiment [4], in [5], in [6] and in experiment [8] was inactive. Also, the result in [9], in experiment [10], in experiment [11], in experiment [12] and in experiment [14] was inactive.

Take `CN(C)c1ccc(N=NS(=O)(=O)O)cc1`: the compound was called inactive in experiment [1], in experiment [2], in experiment [3], in experiment [4], in experiment [5] and in experiment [6]. Also, the call in [8], in experiment [9], in [10], in [12] and in experiment [14] was inactive. Besides, the AC50 in experiment [11] is 16.4 µM (active); in [13], 31 µM (active).

For the origin of these results see PubChem BioAssay (EPA / NIEHS).
